This is an account of results in PubChem BioAssay.

The test system of test [1] is PRMT1 (protein arginine N-methyltransferase 1). Nature of the test: PRMT1 binders on small-molecule microarrays, primary screen, biochemical, small-molecule microarray, 635 nm fluorescence (AID 1088).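 Also: binding of Prmt1 protein to compounds spotted on small-molecule microarray slides.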 Conditions: small-molecule microarray binding, higher = more signal.
Test [2] can be described thus: yeast growth modulation, basal conditions, primary screen, YJM789 clinical isolate, OD600, 24 h (AID 1089).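 Also: growth of clinical yeast isolate S. cerevisiae YJM 789 seeded 1000 cells per well; test concentration not given here.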 Conditions: S. cerevisiae YJM789 growth, higher = more signal, called active from +8 up or from −8 down.
Test [3] can be described thus: fission yeast growth modulation, primary screen, strain 972, OD600, 24 h, no modulator (AID 1090).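 Also: basal condition with compound alone and no growth modifier present; test concentration not given here.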 Conditions: S. pombe 972 growth, higher = more signal, called active from +8 up or from −8 down.
Test [4] can be described thus: S. cerevisiae growth modulation with rapamycin, primary screen, strain BY4716, OD600, 96 h (AID 1091). Also: test concentration not given here. Conditions: higher = more signal, called active from +8 up or from −8 down.
Test [5] deals with Torsin-1A-interacting protein 2 (Homo sapiens) (UniProt Q8NFQ8). Nature of the test: LULL1 binders on small-molecule microarray, primary screen, cell lysate, human LULL1 lysate, 635/667 nm fluorescence (AID 1092).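 Also: probe is lysate of COS7 cells overexpressing human LULL1; score merges per-feature 667 nm fluorescence with signal-to-noise.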 The settings on record: hLULL1 lysate binding, 635 nm fluorescence, higher = more signal.
Test [6] is described as follows: E. coli growth modulation, two-sided OD650, primary screen, E. coli filamentation project, strain DRC41, 24 h (AID 1093).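 Also: MC1000 strain lacking acrAB efflux and sulA so SOS filamentation is blocked; test concentration not given here.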 The settings on record: OD650, 24 h, higher = more signal, called active from +8 up or from −8 down.
Test [7] is described as follows: small-molecule microarray binders of probe aLefty2, primary screen, biochemical, biotinylated probe, 635/667 nm fluorescence (AID 1094).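 Also: score merges spot fluorescence near 667 nm with spot signal-to-noise ratio.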 Conditions: higher = more signal.
Test [8] relates to Noggin (protein binding on small-molecule microarray). Nature of the test: Noggin binders on small-molecule microarray, primary screen, biochemical, 635/667 nm fluorescence (AID 1095).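 Also: score merges 667 nm feature fluorescence with signal to noise over triplicate slides.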 Conditions: 635 nm fluorescence, higher = more signal.
The target in test [9] is Neurogenic locus notch homolog protein 3 (Homo sapiens) (UniProt Q9UM47). Nature of the test: NOTCH3 binders on small-molecule microarray, primary screen, biochemical, 635/667 nm fluorescence (AID 1096). The settings on record: NOTCH3 binding, 635 nm fluorescence, higher = more signal.
Test [10] in a line: small-molecule microarray binders of probe aEGFR, primary screen, biochemical, biotinylated probe, 635/667 nm fluorescence (AID 1097).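 Also: probe is a biotinylated anti-EGFR antibody binding compounds printed on slides; score combines fluorescence near 667 nm and signal to noise of each spot.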 The settings on record: higher = more signal.
Test [11] concerns Plasmodium falciparum Sir2 (PF13_0152, Sir2A). Nature of the test: pfSir2 binders on small-molecule microarrays, primary screen, biochemical, small-molecule microarray, 635 nm fluorescence (AID 1098).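 Also: score merges spot fluorescence intensity with its signal-to-noise ratio.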 The settings on record: small-molecule microarray binding, fluorescence 635 nm; higher = more signal.
The nature of test [12]: small-molecule microarray binders of probe aDKK1, primary screen, biochemical, biotinylated probe, 635/667 nm fluorescence (AID 1099).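 Also: score merges 667nm spot fluorescence with signal to noise across triplicate slides; reference of the scale not given here.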 Conditions: higher = more signal.
Test [13] can be described thus: small-molecule microarray binders of probe aCHRDL2, primary screen, biochemical, biotinylated probe, 635/667 nm fluorescence (AID 1100). Conditions: higher = more signal.
Test [14] is described as follows: splicing luciferase reporter signal modulators, primary screen, spliceosome inhibition project, cell-based, HEK293, splice +/- reporter (AID 1101).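 Also: HEK293 cells carrying a splicing-competent luciferase reporter gene; test concentration not given here.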 Conditions: luminescence, 24 h, higher = more signal, called active from +8 up or from −8 down. Background: In a reporter assay the amount or activity of a reporter protein is the signal.
For test [15], the target named is Fibroblast growth factor 10 (Homo sapiens) (UniProt O15520). Nature of the test: FGF10 binders on small-molecule microarrays, primary screen, biochemical, small-molecule microarray, 635 nm fluorescence (AID 1102). Conditions: FGF10 binding, fluorescence 635 nm, higher = more signal.
For test [16], the system named is glycogen synthase kinase-3 (GSK3A per assay name; protocol says GSK3B). Nature of the test: GSK3 binders on small-molecule microarrays, primary screen, biochemical, small-molecule microarray, 635 nm fluorescence, GSK3A (AID 1103). Also: the record names both GSK3A and GSK3B. The settings on record: small-molecule microarray binding, fluorescence 635 nm; higher = more signal.
Test [17] deals with Epidermal growth factor receptor (Homo sapiens) (UniProt P00533). Nature of the test: EGFR binders on small-molecule microarrays, primary screen, biochemical, small-molecule microarray, 635 nm fluorescence (AID 1104).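 Also: score merges 667 nm emission intensity with spot signal to noise over triplicate slides.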 The settings on record: EGFR binding, higher = more signal.
The target of test [18] is Follistatin-related protein 3 (Homo sapiens) (UniProt O95633). Nature of the test: FSTL3 binders on small-molecule microarrays, primary screen, biochemical, small-molecule microarray, 635 nm fluorescence (AID 1105).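 Also: score merges emission near 667 nm and signal to noise per printed spot across three slides.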 Conditions: FSTL3 binding, higher = more signal.
The target in test [19] is Dickkopf-related protein 1 (Homo sapiens) (UniProt O94907). Nature of the test: DKK1 binders on small-molecule microarrays, primary screen, biochemical, small-molecule microarray, 635 nm fluorescence scan (AID 1106).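 Also: score merges emission near 667 nm with signal to noise over three replicate slides.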 The settings on record: DKK1 binding, higher = more signal.
For test [20], the system named is Inhibin beta A chain (activin A). Nature of the test: INHBA (activin A) binders on microarrays, primary screen, biochemical, small-molecule microarray, 635 nm fluorescence scan (AID 1107).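 Also: mouse activin A protein probed at 4.33 µg/mL on printed slides; score merges bound-protein fluorescence near 667 nm with spot signal-to-noise.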 The settings on record: small-molecule microarray binding, higher = more signal.

Calls of active or inactive are those of the source.

Fibroblast growth factor 10 (Homo sapiens), sequence (O15520 whole entry, looked up): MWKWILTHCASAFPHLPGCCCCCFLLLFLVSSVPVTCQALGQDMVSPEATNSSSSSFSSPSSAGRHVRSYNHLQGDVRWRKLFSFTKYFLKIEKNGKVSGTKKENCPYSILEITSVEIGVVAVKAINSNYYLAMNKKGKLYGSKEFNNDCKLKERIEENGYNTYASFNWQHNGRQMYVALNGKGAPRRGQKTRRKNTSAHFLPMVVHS
Torsin-1A-interacting protein 2 (Homo sapiens), sequence (Q8NFQ8 whole entry, looked up): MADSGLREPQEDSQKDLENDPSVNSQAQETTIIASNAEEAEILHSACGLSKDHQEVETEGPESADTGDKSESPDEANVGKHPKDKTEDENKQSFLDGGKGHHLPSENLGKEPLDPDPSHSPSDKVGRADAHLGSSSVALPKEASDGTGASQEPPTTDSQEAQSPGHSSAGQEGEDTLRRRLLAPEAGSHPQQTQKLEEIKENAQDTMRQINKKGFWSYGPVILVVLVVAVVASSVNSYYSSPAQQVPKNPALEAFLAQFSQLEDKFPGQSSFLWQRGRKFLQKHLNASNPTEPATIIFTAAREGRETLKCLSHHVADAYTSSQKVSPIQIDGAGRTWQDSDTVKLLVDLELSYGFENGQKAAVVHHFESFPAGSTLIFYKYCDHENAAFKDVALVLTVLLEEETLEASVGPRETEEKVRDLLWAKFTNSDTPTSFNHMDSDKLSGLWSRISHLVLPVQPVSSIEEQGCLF
Dickkopf-related protein 1 (Homo sapiens), sequence (O94907 whole entry, looked up): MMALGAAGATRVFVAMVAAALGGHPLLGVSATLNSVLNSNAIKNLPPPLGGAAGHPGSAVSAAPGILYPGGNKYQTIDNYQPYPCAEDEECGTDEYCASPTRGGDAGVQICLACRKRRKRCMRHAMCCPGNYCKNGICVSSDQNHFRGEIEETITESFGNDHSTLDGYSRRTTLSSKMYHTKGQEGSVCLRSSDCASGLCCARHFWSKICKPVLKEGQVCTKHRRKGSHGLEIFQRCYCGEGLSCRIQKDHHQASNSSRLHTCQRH
Epidermal growth factor receptor (Homo sapiens), sequence (P00533 whole entry, looked up): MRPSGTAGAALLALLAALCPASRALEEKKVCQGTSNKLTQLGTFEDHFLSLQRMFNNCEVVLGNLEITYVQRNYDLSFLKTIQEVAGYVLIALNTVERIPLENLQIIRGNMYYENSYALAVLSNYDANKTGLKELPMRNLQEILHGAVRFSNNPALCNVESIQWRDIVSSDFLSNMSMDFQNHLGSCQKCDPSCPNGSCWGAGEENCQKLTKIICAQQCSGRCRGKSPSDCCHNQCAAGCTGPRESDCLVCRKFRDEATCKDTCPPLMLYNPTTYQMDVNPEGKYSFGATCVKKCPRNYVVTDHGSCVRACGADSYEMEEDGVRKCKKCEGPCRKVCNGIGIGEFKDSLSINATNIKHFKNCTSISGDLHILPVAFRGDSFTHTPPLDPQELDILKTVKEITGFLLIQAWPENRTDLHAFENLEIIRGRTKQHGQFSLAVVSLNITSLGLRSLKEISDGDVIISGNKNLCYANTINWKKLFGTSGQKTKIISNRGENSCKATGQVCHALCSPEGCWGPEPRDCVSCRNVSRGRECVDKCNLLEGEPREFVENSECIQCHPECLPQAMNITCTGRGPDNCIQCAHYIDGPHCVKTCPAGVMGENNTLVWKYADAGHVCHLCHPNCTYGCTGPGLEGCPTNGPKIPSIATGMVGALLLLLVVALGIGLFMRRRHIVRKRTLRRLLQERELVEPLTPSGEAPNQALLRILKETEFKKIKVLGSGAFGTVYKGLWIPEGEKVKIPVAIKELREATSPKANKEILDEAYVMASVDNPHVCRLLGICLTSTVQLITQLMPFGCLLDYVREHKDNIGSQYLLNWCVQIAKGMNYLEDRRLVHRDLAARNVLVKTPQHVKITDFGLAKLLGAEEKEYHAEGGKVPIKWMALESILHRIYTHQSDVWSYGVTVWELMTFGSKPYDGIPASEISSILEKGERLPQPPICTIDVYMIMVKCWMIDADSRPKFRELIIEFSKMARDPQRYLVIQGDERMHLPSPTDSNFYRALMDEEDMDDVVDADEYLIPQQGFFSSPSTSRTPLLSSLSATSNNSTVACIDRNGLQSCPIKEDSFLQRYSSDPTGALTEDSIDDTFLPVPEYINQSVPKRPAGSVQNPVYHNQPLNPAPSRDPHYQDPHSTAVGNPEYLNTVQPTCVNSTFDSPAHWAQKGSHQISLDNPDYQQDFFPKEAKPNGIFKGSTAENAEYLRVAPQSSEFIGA
Neurogenic locus notch homolog protein 3 (Homo sapiens), sequence (Q9UM47 whole entry, looked up): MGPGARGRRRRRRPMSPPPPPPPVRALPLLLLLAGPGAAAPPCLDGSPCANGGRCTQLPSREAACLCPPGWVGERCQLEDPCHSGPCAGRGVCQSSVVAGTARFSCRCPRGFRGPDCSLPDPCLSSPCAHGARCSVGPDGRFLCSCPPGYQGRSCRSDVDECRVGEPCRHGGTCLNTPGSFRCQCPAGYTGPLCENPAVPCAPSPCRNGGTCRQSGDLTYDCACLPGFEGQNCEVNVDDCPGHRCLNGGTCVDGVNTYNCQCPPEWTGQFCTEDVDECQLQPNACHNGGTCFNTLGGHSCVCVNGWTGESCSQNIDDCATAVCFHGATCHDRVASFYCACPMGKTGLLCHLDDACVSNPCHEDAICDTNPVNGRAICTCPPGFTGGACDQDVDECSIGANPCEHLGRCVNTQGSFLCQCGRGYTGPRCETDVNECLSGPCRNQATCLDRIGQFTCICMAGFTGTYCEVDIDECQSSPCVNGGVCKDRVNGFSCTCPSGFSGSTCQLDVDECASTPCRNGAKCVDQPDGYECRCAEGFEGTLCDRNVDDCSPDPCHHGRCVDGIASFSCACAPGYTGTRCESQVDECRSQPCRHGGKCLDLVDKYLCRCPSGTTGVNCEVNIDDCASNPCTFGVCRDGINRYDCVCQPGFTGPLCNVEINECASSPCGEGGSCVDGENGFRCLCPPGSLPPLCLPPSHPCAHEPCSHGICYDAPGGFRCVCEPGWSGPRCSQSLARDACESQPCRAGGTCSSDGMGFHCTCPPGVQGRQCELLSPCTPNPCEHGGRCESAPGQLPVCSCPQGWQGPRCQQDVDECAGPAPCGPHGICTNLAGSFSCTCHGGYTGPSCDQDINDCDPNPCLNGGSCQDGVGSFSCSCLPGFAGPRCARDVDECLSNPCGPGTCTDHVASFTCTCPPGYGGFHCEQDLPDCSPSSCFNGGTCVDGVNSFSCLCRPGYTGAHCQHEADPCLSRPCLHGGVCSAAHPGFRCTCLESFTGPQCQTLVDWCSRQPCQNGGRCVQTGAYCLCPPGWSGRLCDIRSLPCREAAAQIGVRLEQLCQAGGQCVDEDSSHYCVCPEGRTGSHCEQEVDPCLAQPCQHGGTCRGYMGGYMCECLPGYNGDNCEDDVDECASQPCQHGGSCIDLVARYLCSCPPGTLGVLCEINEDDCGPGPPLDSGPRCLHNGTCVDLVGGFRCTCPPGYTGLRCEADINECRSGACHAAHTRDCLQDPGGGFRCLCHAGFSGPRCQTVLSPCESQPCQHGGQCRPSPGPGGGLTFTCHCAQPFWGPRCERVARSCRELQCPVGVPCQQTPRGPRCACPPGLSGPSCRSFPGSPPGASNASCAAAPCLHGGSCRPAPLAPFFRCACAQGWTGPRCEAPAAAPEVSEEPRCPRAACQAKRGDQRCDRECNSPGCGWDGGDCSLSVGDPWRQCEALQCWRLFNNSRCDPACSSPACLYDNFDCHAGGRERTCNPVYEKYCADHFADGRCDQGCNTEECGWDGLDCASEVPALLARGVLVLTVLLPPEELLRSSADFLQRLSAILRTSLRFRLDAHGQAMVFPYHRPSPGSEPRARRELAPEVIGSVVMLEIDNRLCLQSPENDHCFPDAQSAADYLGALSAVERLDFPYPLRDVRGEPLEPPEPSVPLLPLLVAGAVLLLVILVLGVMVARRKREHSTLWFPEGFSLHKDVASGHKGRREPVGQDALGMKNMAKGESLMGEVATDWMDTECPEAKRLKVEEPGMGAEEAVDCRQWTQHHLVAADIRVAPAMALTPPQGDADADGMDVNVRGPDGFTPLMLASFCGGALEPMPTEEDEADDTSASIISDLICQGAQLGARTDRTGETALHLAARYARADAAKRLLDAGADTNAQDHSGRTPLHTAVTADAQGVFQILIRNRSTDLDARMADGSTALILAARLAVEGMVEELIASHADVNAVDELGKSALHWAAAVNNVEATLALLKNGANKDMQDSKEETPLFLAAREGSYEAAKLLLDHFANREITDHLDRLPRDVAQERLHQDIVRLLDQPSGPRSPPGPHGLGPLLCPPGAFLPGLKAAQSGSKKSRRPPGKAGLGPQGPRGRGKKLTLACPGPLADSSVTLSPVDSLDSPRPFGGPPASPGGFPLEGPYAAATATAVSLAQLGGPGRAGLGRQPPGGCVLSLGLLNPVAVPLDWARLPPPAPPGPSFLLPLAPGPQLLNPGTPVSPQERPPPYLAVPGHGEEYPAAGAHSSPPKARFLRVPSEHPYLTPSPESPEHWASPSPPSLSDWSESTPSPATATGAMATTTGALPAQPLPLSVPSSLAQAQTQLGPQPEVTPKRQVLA
Follistatin-related protein 3 (Homo sapiens), sequence (O95633 whole entry, looked up): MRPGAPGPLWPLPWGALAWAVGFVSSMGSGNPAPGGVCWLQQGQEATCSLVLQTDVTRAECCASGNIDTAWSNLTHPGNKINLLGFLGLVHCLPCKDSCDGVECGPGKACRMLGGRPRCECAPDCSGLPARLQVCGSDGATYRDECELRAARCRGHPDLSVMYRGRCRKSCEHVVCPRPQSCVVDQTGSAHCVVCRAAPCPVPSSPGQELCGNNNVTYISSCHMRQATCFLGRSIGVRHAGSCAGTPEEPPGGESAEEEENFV

Consider `COC(=O)[C@@]1(Cc2ccc(F)cc2)[C@H]2c3cc(C(=O)N4CCCC4)n(CCO)c3C[C@H]2CN1C(=O)c1ccccc1`, for which the composite z-score in test [1] was -1.09; in [5] it was 2.88; in test [7], 0.335; in [8], 0.4; in test [9] it was 0.517; in test [10] it was 0.0753. The composite z-score is 1.33 in [11]; 0.532 in [12]; 0.977 in test [13]; 0.597 in test [15]; -0.166 in [16]; -0.244 in test [17]. For the same compound, the composite z-score was -0.479 in [18], -0.572 in test [19] and 0.671 in test [20]. Besides, the z-score in test [2] was -0.215 (inactive); in test [3] it was 1 (inactive); in test [4] it was -0.164 (inactive); in test [6] it was 0.208 (inactive); in test [14], -0.495 (inactive).

For `C=CCN1C(=O)[C@]2(O[C@H](CCn3cc([C@H](O)c4ccccc4)nn3)[C@@H]([Si](C)(C)c3ccc(OC)cc3)[C@@H]2C)c2cc(N3C(=O)c4cccc5cccc3c45)ccc21`, the composite z-score in [1] is 0.755; in test [5], 0.6; in [7], -0.217; in test [8], 0.624; in [9], 0.232; in [10] it was -0.28. The composite z-score is 0.783 in test [11]; -0.168 in test [12]; 0.195 in test [13]; 0.57 in test [15]; -0.549 in test [16]; -0.795 in test [17]. The composite z-score in test [18] is 0.187; in [19], -0.857; in test [20], -0.302. For the same compound, the z-score is -0.055 (inactive) in [2]; 1.06 (inactive) in [3]; 1.21 (inactive) in test [4]; 0.374 (inactive) in test [6]; -1.18 (inactive) in test [14].

For the compound `CC#CCO[Si](C#CCCCCCC)(C(C)C)C(C)C`, the composite z-score is 0.276 in [1]; 0.373 in [5]; 0.137 in test [7]; -2.8 in test [8]; -1.16 in test [9]; -0.466 in [10]. For the same compound, the composite z-score is 1.5 in [11]; -0.32 in test [12]; 1.21 in [13]; -2.46 in test [15]; -0.719 in [16]; -2.07 in test [17]. Besides, the composite z-score in test [18] is -2.09; in test [19], -3.48; in [20], -2.74. Further, the z-score in [2] is 0.176 (inactive); in test [3], -19.1 (active); in [4], -1.61 (inactive); in test [6] it was -0.0013 (inactive); in [14], 0.176 (inactive).

`C=CCN1C(=O)[C@]2(O[C@H](CCO)[C@@H]([Si](C)(C)c3ccc(OC)cc3)[C@@H]2C)c2ccccc21`: the composite z-score in test [1] was -0.539; in test [5], 0.602; in test [7], -0.0962; in test [8] it was -0.788; in [9], -0.593; in [10], -0.178. In addition, the composite z-score in test [11] is 0.504; in test [12] it was -0.141; in test [13], 0.837; in test [15] it was -0.876; in test [16], -0.73; in test [17] it was -0.66. Moreover, the composite z-score was -0.608 in test [18], -1.27 in test [19] and 0.456 in test [20]. Also, the z-score was -2.75 (inactive) in [2]; -3.07 (inactive) in [3]; 5.72 (inactive) in [4]; -0.41 (inactive) in test [6]; -3.11 (inactive) in test [14].

Turning to `CC1CC/C=C\[C@H]2OC34C=CCN(CCN5CCOCC5)C(=O)[C@H]3N(CCCCCCO)C(=O)[C@@H]4C2C(=O)O1` (stereo not given in full), the composite z-score in test [1] is -0.592; in test [5], 0.318; in [7] it was -0.192; in [8] it was -0.403; in test [9], -0.218; in [10], -0.278. Besides, the composite z-score in test [11] was 0.195; in [12] it was -0.301; in [13], 0.0746; in test [15], -0.721; in [16] it was -0.993; in test [17], -1. Also, the composite z-score is -0.704 in test [18], -0.355 in test [19] and 0.516 in [20]. The z-score is 0.0356 (inactive) in test [2]; -0.573 (inactive) in test [3]; 0.132 (inactive) in test [4]; -0.263 (inactive) in test [6]; 0.433 (inactive) in test [14].

For the compound `CO[C@H]1O[C@H](CO)[C@@H](OC(=O)Nc2ccc3c(c2)OCO3)[C@@H]2OC(=O)[C@@H](Cc3ccccc3)C/C=C/C[C@H](Cc3ccccc3)C(=O)O[C@@H]12`, the composite z-score in test [1] was 1.48; in test [5], 1.29; in test [7] it was -0.0562; in [8], 0.566; in [9] it was 0.887; in [10], 0.0528. Moreover, the composite z-score in test [11] is 0.915; in test [12], 0.0902; in test [13] it was 0.259; in test [15] it was 1.39; in test [16], 0.708; in test [17], 0.342. Further, the composite z-score in test [18] is 0.817; in [19], 0.401; in [20] it was 0.996. Also, the z-score in test [2] is 1.17 (inactive); in [3], 0.78 (inactive); in test [4], 2.27 (inactive); in test [6], 0.156 (inactive); in test [14], 0.216 (inactive).

With `O=C(NCCO)C1=C[C@H](Oc2ccccc2I)[C@@H](O)[C@H](NCc2ccc(F)cc2)C1`, the composite z-score in [1] was 0.517; in [5], -0.992; in test [7], -0.212; in [8] it was 1.66; in test [9], -0.0545; in [10] it was -0.202. Besides, the composite z-score is -1.55 in [11]; -0.472 in test [12]; -0.552 in [13]; 1.61 in test [15]; -0.814 in test [16]; -0.201 in [17]. Also, the composite z-score in [18] is -1.52; in [19], 1.19; in [20] it was -2.01. The z-score was 0.0567 (inactive) in test [2]; -20.5 (active) in test [3]; -0.455 (inactive) in test [4]; -0.909 (inactive) in test [6]; -0.635 (inactive) in test [14].

Consider `CCCC[C@@H]1C[C@H]1[C@@H](NC(=O)c1ccc(C(F)(F)F)cc1)c1ccc(C(=O)OC)cc1`, for which the composite z-score in test [1] amounted to 0.715; in test [5], 0.888; in [7], 0.293; in test [8] it was 0.747; in [9], 0.812; in test [10] it was 0.695. Moreover, the composite z-score is 0.234 in test [11]; 0.172 in test [12]; 0.158 in test [13]; 0.743 in test [15]; 0.352 in test [16]; 0.6 in test [17]. In addition, the composite z-score was found to be 1.09 in test [18], 0.583 in test [19] and 1.32 in test [20]. The z-score in test [2] is 0.119 (inactive); in test [3] it was -3.29 (inactive); in test [4], -0.898 (inactive); in [6] it was 0.255 (inactive); in test [14], -1.22 (inactive).

As for `COc1ccc([Si](C)(C)[C@@H]2[C@@H](CCO)O[C@]3(C(=O)N(Cc4ccccc4)c4ccc(N5C(=O)c6ccccc6Oc6ccccc65)cc43)[C@H]2C)cc1`, the composite z-score in [1] was 0.182; in [5], 1.21; in test [7], -0.136; in [8] it was 0.245; in test [9], 0.057; in test [10] it was -0.19. Besides, the composite z-score was 0.0104 in test [11]; -0.171 in test [12]; 0.462 in test [13]; -0.673 in test [15]; -1.02 in test [16]; -1.04 in test [17]. The composite z-score is -0.398 in test [18], -0.328 in test [19] and -0.0458 in test [20]. The z-score in [2] is 1.32 (inactive); in [3], 0.381 (inactive); in test [4], 8.27 (active); in test [6] it was 1.13 (inactive); in test [14], -1.28 (inactive).
